Experimental data: PubChem BioAssay AID1159580 (chemical genetic matrix, 2015)
Several values for one entry are separate records, joined by “and”; a condition that tells them apart may be missing. Equal values may be shown once. About 2,000 (36%) of roughly 5,500 compounds were called active. Not shown: some 18% with an inconclusive outcome. Rule as the data show it: active = normalized growth mostly below about 0.91 (no sharp cut-off); inconclusive = no clear call, values can overlap the other calls; inactive = mostly above about 0.92. Some of the results follow.

Assay: chemical genetic growth profiling, strain panel (AID 1159580);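 also: tested at 20 µM; growth read once vehicle control cultures reached saturation at 30 °C; 1 = growth at the plate median or of vehicle wells; lower values mean less growth of the strain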
Settings: growth OD

Measured: normalized growth

Nc1ccc(S(=O)(=O)Nc2ccnn2-c2ccccc2)cc1
inactive: S. cerevisiae deletion strains, locus YJR075W, strain HOC1, active compounds read low 1.02 and 1.03 | S. cerevisiae deletion strains, locus YKL009W, strain mrt4, active compounds read low 0.976 | S. cerevisiae deletion strains, locus YKL068W, active compounds read low 1 | S. cerevisiae deletion strains, locus YKL085W, strain MDH1 (second series), active compounds read low 0.999 | S. cerevisiae deletion strains, locus YKL085W, strain MDH1, active compounds read low 0.999 | S. cerevisiae deletion strains, locus YKL160W, strain elf1, active compounds read low 0.989 | S. cerevisiae deletion strains, locus YKL190W, strain CNB1, active compounds read low 1.01 | S. cerevisiae deletion strains, locus YKR001C, strain vps1, active compounds read low 0.992 | S. cerevisiae deletion strains, locus YKR026C, strain gcn3, active compounds read low 0.965 | S. cerevisiae deletion strains, locus YKR091W, strain srl3, active compounds read low 0.997 | S. cerevisiae deletion strains, locus YLL001W, strain dnm1, active compounds read low 0.979 | S. cerevisiae deletion strains, locus YLL026W, active compounds read low 0.997 | S. cerevisiae deletion strains, locus YLL041C, strain sdh2, active compounds read low 0.986 | S. cerevisiae deletion strains, locus YLR027C, strain aat2, active compounds read low 0.985 | S. cerevisiae deletion strains, locus YLR039C, strain RIC1, active compounds read low 0.982 | S. cerevisiae deletion strains, locus YLR058C, strain SHM2, active compounds read low 1.01 | S. cerevisiae deletion strains, locus YLR102C, strain apc9, active compounds read low 0.99 | S. cerevisiae deletion strains, locus YLR113W, strain HOG1, active compounds read low 0.998 | S. cerevisiae deletion strains, locus YLR221C, strain rsa3, active compounds read low 0.986 | S. cerevisiae deletion strains, locus YLR258W, strain gsy2, active compounds read low 0.998 | S. cerevisiae deletion strains, locus YLR262C, strain YPT6 (second series), active compounds read low 0.885 | S. cerevisiae deletion strains, locus YLR262C, strain YPT6, active compounds read low 0.993 | S. cerevisiae deletion strains, locus YLR268W, strain sec22, active compounds read low 0.998 | S. cerevisiae deletion strains, locus YLR320W, strain mms22, active compounds read low 1.03 | S. cerevisiae deletion strains, locus YLR330W, strain CHS5, active compounds read low 1 | S. cerevisiae deletion strains, locus YLR342W, strain FKS1 (second series), active compounds read low 0.983 | S. cerevisiae deletion strains, locus YLR342W, strain FKS1, active compounds read low 1.01 | S. cerevisiae deletion strains, locus YLR357W, strain rsc2, active compounds read low 1 | S. cerevisiae deletion strains, locus YLR370C, strain arc18, active compounds read low 1.01 | S. cerevisiae deletion strains, locus YLR371W, strain rom2, active compounds read low 0.99 | S. cerevisiae deletion strains, locus YLR384C, strain iki3, active compounds read low 0.977 | S. cerevisiae deletion strains, locus YLR418C, strain cdc73, active compounds read low 1.01 | S. cerevisiae deletion strains, locus YML016C, strain PPZ1, active compounds read low 1.01 | S. cerevisiae deletion strains, locus YML032C, strain rad52, active compounds read low 0.996 | S. cerevisiae deletion strains, locus YML120C, strain ndi1, active compounds read low 0.99 | S. cerevisiae deletion strains, locus YML124C, strain tub3, active compounds read low 1 | S. cerevisiae deletion strains, locus YMR058W, strain fet3, active compounds read low 0.986 | S. cerevisiae deletion strains, locus YMR078C, strain ctf18, active compounds read low 0.998 | S. cerevisiae deletion strains, locus YMR125W, strain sto1, active compounds read low 0.954 | S. cerevisiae deletion strains, locus YMR129W, active compounds read low 0.988 | S. cerevisiae deletion strains, locus YMR205C, strain PFK2, active compounds read low 1.05 | S. cerevisiae deletion strains, locus YMR223W, strain ubp8, active compounds read low 0.991 | S. cerevisiae deletion strains, locus YMR231W, strain pep5, active compounds read low 0.997 | S. cerevisiae deletion strains, locus YMR263W, strain SAP30, active compounds read low 1.03 | S. cerevisiae deletion strains, locus YMR307W, strain GAS1, active compounds read low 0.943 and 0.968 | S. cerevisiae deletion strains, locus YNL067W, strain RPL9B, active compounds read low 1.02 | S. cerevisiae deletion strains, locus YNL071W, strain lat1, active compounds read low 0.993 | S. cerevisiae deletion strains, locus YNL128W, strain TEP1, active compounds read low 0.995 | S. cerevisiae deletion strains, locus YNL175C, strain NOP13, active compounds read low 1.01 | S. cerevisiae deletion strains, locus YNL183C, strain NPR1, active compounds read low 0.899 | S. cerevisiae deletion strains, locus YNL197C, strain WHI3, active compounds read low 1.01 | S. cerevisiae deletion strains, locus YNL209W, strain ssb2, active compounds read low 0.994 | S. cerevisiae deletion strains, locus YNL224C, strain SQS1, active compounds read low 1 | S. cerevisiae deletion strains, locus YNL233W, strain BNI4, active compounds read low 1.02 | S. cerevisiae deletion strains, locus YNL248C, strain rpa49, active compounds read low 0.957 | S. cerevisiae deletion strains, locus YNL250W, strain rad50, active compounds read low 1 | S. cerevisiae deletion strains, locus YNL271C, strain bni1, active compounds read low 0.993 | S. cerevisiae deletion strains, locus YNL298W, strain CLA4, active compounds read low 1.01 | S. cerevisiae deletion strains, locus YNL307C, strain MCK1, active compounds read low 0.99 | S. cerevisiae deletion strains, locus YNL322C, strain KRE1 (second series), active compounds read low 1 | S. cerevisiae deletion strains, locus YNL322C, strain KRE1, active compounds read low 1.01 and 1.02 | S. cerevisiae deletion strains, locus YNR049C, strain mso1, active compounds read low 0.996 | S. cerevisiae deletion strains, locus YNR052C, strain pop2, active compounds read low 0.981 | S. cerevisiae deletion strains, locus YOL006C, strain TOP1, active compounds read low 1.07 | S. cerevisiae deletion strains, locus YOL012C, strain htz1 1.59 | S. cerevisiae deletion strains, locus YOL147C, strain pex11, active compounds read low 1.01 | S. cerevisiae deletion strains, locus YOR001W, strain rrp6, active compounds read low 0.969 | S. cerevisiae deletion strains, locus YOR061W, strain CKA2, active compounds read low 1.01 | S. cerevisiae deletion strains, locus YOR069W, strain VPS5, active compounds read low 1.01 | S. cerevisiae deletion strains, locus YOR070C, strain gyp1, active compounds read low 0.997 | S. cerevisiae deletion strains, locus YOR080W, strain dia2, active compounds read low 1 | S. cerevisiae deletion strains, locus YOR083W, strain WHI5 (second series), active compounds read low 1.03 | S. cerevisiae deletion strains, locus YOR083W, strain WHI5, active compounds read low 0.968 | S. cerevisiae deletion strains, locus YOR106W, strain vam3, active compounds read low 0.977 | S. cerevisiae deletion strains, locus YOR136W, strain idh2, active compounds read low 1 | S. cerevisiae deletion strains, locus YOR144C, strain elg1, active compounds read low 1 | S. cerevisiae deletion strains, locus YOR184W, strain ser1, active compounds read low 0.996 | S. cerevisiae deletion strains, locus YOR231W, strain MKK1, active compounds read low 0.974 | S. cerevisiae deletion strains, locus YOR265W, strain rbl2, active compounds read low 1 | S. cerevisiae deletion strains, locus YOR270C, strain vph1, active compounds read low 0.997 | S. cerevisiae deletion strains, locus YOR290C, strain snf2, active compounds read low 0.957 | S. cerevisiae deletion strains, locus YOR316C, strain cot1, active compounds read low 0.994 | S. cerevisiae deletion strains, locus YPL051W, strain arl3, active compounds read low 0.978 | S. cerevisiae deletion strains, locus YPL055C, strain LGE1, active compounds read low 1.05 and 1.01 | S. cerevisiae deletion strains, locus YPL078C, strain atp4, active compounds read low 0.963 | S. cerevisiae deletion strains, locus YPL106C, strain sse1, active compounds read low 0.993 | S. cerevisiae deletion strains, locus YPL240C, strain hsp82, active compounds read low 0.979 | S. cerevisiae deletion strains, locus YPL241C, strain CIN2, active compounds read low 1.01 | S. cerevisiae deletion strains, locus YPL256C, strain CLN2, active compounds read low 0.975 | S. cerevisiae deletion strains, locus YPR119W, strain clb2, active compounds read low 0.997 | S. cerevisiae deletion strains, locus YPR141C, strain kar3, active compounds read low 1 | S. cerevisiae deletion strains, locus YPR163C, strain tif3, active compounds read low 1 | S. cerevisiae deletion strains, locus YPR167C, strain met16, active compounds read low 0.991 | S. cerevisiae deletion strains, strain wtn01, active compounds read low 1 | S. cerevisiae strains, strain wild type, active compounds read low 1.01
